Hits are enriched below; roughly 3.2% of the tested compounds scored in any of these assays.
bovine MsrA act = bovine methionine sulfoxide reductase A activation; purified bovine MsrA, absorbance read-out; activation, % at 10.6 µM; 360,000 compounds, 0.3% hits; in the data active means activation above about 7.5%;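 further: 0% = vehicle and 100% = reference activator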
DAGLB inh = diacylglycerol lipase beta (human) inhibition; Q8NCG7; HEK293T DAGLB membrane lysate, EnzChek fluorogenic substrate; inhibition, % at 5.17 µM; 340,000 compounds, 0.059% hits; AID 504411; in the data active means inhibition above about 34%;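 further: 0% = enzyme with vehicle and 100% = wells lacking enzyme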
Pemphigus Ab inh = inhibitors of pemphigus antibody binding to human desmoglein-3; DSG3-coupled beads, scFv-anti-DSG3-GFP binding, flow cytometry; hits give low values; binding (percent of control), % at 10 µM; 310,000 compounds, 0.48% hits;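 active means binding more than 3 SD below its plate's average and above zero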;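 further: hits lower antibody fragment binding to DSG3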
rCAG RNA binder = molecules binding r(CAG) RNA repeats; AID 651821; inhibition, % at 3 µM; r(CAG) RNA repeat, TO-PRO-1 dye displacement fluorescence; 370,000 compounds, 1.3% hits;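 active means inhibition above the plate cutoff, the mean of all test compounds on that plate plus 3 SD, cut at about 35% in these data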;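 further: 0% = DMSO alone and 100% = 100 µM mitoxantrone as full dye displacement; higher means more dye released from RNA so lower well fluorescence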
MsrA inh = bovine MsrA inhibition | purified bovine MsrA, absorbance read-out | 360,000 compounds, 0.75% hits | inhibition, % at 15.5 µM | AID 651718; in the data active means inhibition above about 4.5%;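 further: 0% = vehicle wells with enzyme and 100% = reference inhibitor wells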
NadD block = NadD (S. aureus) enzyme inhibition; purified NadD enzyme, colorimetric absorbance read-out; inhibition, % at 20 µM; 360,000 compounds, 0.78% hits; AID 602399; in the data active means inhibition above about 26%
NadD conf = confirmation of Staphylococcus aureus NadD inhibitors. 2,000 compounds, 13% hits. purified S. aureus NadD, colorimetric enzyme assay. inhibition, % at 20 µM. shares compounds with NadD block; in the data active means inhibition mostly above about 42%, no sharp cut-off; inactive means mostly below about 42%
Active calls of the source: *; . = not tested or not shown; ! = not active in a repeat.

SMILES | bovine MsrA act | DAGLB inh | Pemphigus Ab inh | rCAG RNA binder | MsrA inh | NadD block | NadD conf
CCCCNC(=O)C1=C(N)C(C(=O)Nc2ccc(C)c(S(=O)(=O)N3CCCCC3)c2)SC1=Nc1ccc(C)cc1C (stereo not drawn) | -8.7 | -16.4 | 89.3 | 15.2 | 2.1 | 40.3* | 15.4
CCN(CC)c1ccc(-c2nn3c(-c4ccc(C(C)(C)C)cc4)nnc3s2)cc1 | . | . | . | 3.5 | . | . | .
Cc1cccc(N2CCN(C(=O)CCCn3c(=S)[nH]c4cc5c(cc4c3=O)OCO5)CC2)c1C | -1.7 | 0.4 | . | 1.7 | 0.7 | 56.2* | 14.2
CCCC(=O)N1CCCC1(C)C(=O)Nc1ccc2c(c1)CCN2C(C)=O (stereo not drawn) | -2.4 | . | . | 2.4 | 1.3 | 5.6 | .
CCN(CC)C(=O)C1=C(C)N(Cc2ccc(F)cc2)C(=O)C(CC(=O)NCCN2CCOCC2)C1 (stereo not drawn) | -1.6 | -2.4 | . | -0.4 | -0.5 | -2.2 | .
CC1(C(=O)NCc2cccc(C(F)(F)F)c2)CCN1C1Cc2ccccc2C1 (stereo not drawn) | 2.7 | . | . | -0.7 | 1.4 | 6.3 | .
CCCSc1ccc([C@H]2N[C@@](C)(C(=O)OC)[C@H]3C(=O)N(C)C(=O)[C@@H]23)cc1 | -3.9 | -3.9 | 96.0 | -5.5 | -1.2 | -11.5 | .
COc1ccc(C2(SCC(N)C(=O)O)c3ccccc3-c3ccccc32)cc1 (stereo not drawn) | 0.1 | -8.5 | 72.2* | 22.1 | -0.4 | 36.4* | 30.1
CC1(C)CC(=O)c2sc(NC(=O)C(C)(C)C)nc2C1 | -11.2 | -4.1 | 90.7 | -3.1 | 1.3 | -4.5 | .
COc1ccc(C(C[N+](=O)[O-])c2c(-c3ccccc3)cc3ccccn23)c(OC)c1 (stereo not drawn) | -1.6 | 3.5 | 99.2 | 13.1 | 0.8 | 32.9* | 13.6
Cc1cc(C)c(NC(=O)CSc2nc3ccc(NC(=O)CSc4nnnn4Cc4ccccc4)cc3s2)c(C)c1 | -1.3 | 13.3 | 92.6 | 28.3 | 0.7 | 47.2* | -3.3
C=CCN(CC=C)Cc1cc(=O)oc2ccccc12 | -2.4 | . | . | 1.3 | 0.1 | -0.6 | .
CC(C)C[C@H]1CNC(=O)C(=O)N1C[C@@H]1CCCN1C[C@H](Cc1ccc(O)cc1)N1C[C@H](Cc2ccccc2)N(CC2CCCCCC2)C(=O)C1=O | -4.3 | . | . | 5.3 | 0.3 | 33.8* | 37.3
Cn1c(=O)c2[nH]c(NN=Cc3cccc(Br)c3)nc2n(C)c1=O | -6.1 | 0.1 | 82.0 | 13.5 | 1.8 | -8.7 | .
CCOc1ccc(CCN2C(=S)N([C@@H](Cc3ccccc3)CN3CCCC3CN3C(=S)NC[C@@H]3Cc3ccccc3)C[C@@H]2Cc2ccc(O)cc2)cc1 (stereo partly drawn) | -1.8 | . | . | 13.7 | 0.0 | 50.4* | 7.6
O=S(=O)(c1ccc(Cl)cc1)N1CCN(c2nc(-c3cccs3)nc3ccccc23)CC1 | -2.6 | 0.7 | 102.6 | 1.8 | 0.3 | 29.5* | 27.5
CCOC(=O)c1ccc(NC(=O)c2ccc(C)c(S(=O)(=O)N3CCOCC3)c2)cc1 | -3.3 | -3.2 | 85.8 | 0.3 | -0.4 | -11.6 | .
Nc1[nH]c(C(=O)c2ccccc2)c(-c2ccccc2Br)c1C(=O)NCCc1c[nH]c2ccccc12 | -3.5 | . | . | 10.9 | 0.4 | 43.1* | 27.6
COc1ccc(NC(=O)N(C)C[C@H]2Oc3ccc(NC(=O)c4ccncc4)cc3C(=O)N([C@H](C)CO)C[C@@H]2C)cc1 | -7.4 | -1.6 | 100.7 | 4.4 | 0.0 | 39.5* | 41.4*
CC(C)C[C@@H](CN1CCC[C@@H]1CN1C(=S)NC[C@@H]1Cc1ccc(O)cc1)N1C[C@H](Cc2ccccc2)N(CCc2ccccc2)C1=S | -1.0 | . | . | . | . | 23.0 | .
O=C(Nc1ccc(-c2csc(Nc3cccc(C(F)(F)F)c3)n2)cc1)c1cc([N+](=O)[O-])cc(C(F)(F)F)c1 | -1.5 | 0.9 | 103.5 | 4.2 | 0.2 | 32.8* | 4.9
COc1cc(OC)cc(C(=O)NCC(=O)Nc2ccc(-c3ccccc3)cc2)c1 | -2.1 | -0.4 | 117.0 | 9.3 | -0.8 | -0.8 | .
O=C(CCCN1C(=O)/C(=C\c2cccs2)SC1=S)Nc1cccnc1 | -3.7 | 2.8 | 95.9 | 1.7 | -0.5 | 7.5 | .
CC(C)CN1C(=O)[C@@]2(CC(=O)N(C)C2c2ccccc2)c2cc(-n3cc(CN(C)C)nn3)ccc21 (stereo partly drawn) | . | . | . | 3.4 | . | . | .
Cc1[nH]c2ccc(C(=O)NCCCN3CCCCCC3)cc2c1C | -4.2 | 1.2 | 100.6 | 1.2 | 0.3 | 29.3* | 7.0
SMILES | bovine MsrA act | DAGLB inh | Pemphigus Ab inh | rCAG RNA binder | MsrA inh | NadD block | NadD conf
O=C(Cc1cc(=O)oc2cc(O)ccc12)N[C@@H](Cc1c[nH]c2ccccc12)C(=O)O | -3.1 | 1.9 | 103.1 | 5.2 | 4.3 | -6.9 | .
COc1ccccc1NS(=O)(=O)c1cc(NC(=O)Nc2ccccc2)ccc1N1CCCCC1 | -5.5 | -0.6 | 118.4 | 26.4 | -0.7 | 34.8* | 24.4
C[C@H](CO)N1C[C@H](C)[C@@H](CN(C)S(=O)(=O)c2ccccc2)Oc2ccc(NC(=O)Nc3ccc(C(F)(F)F)cc3)cc2C1=O | 2.2 | 3.3 | 105.8 | 12.4 | 0.3 | 35.0* | 5.5
CCCCc1cc(=O)oc2c(C)c(OCC(=O)N3CCCC3)ccc12 | -6.5 | 0.0 | 77.4 | -5.7 | 0.7 | 3.7 | .
CCOc1ccc(CCN2C(=S)N([C@@H](CC(C)C)CN3CCC[C@@H]3CN3C(=S)NC[C@@H]3Cc3ccccc3)C[C@@H]2Cc2ccc(O)cc2)cc1 | -1.7 | . | . | 14.6 | -0.2 | 36.0* | 0.6
Cc1nc(SCC(=O)c2cc3ccccc3oc2=O)c(C#N)c(-c2cccs2)c1C(=O)Nc1ccccc1 | -3.0 | 4.5 | 96.1 | 17.2 | 0.4 | 32.5* | 2.0
Cc1ccccc1C(=O)NC1CCCCN(Cc2cccc(Cl)c2)C1=O (stereo not drawn) | . | . | . | -0.2 | . | . | .
COc1cc(NC(=O)CSc2ncnc3sc4c(c23)CCC(C)C4)c(C(=O)O)cc1OC (stereo not drawn) | -0.1 | 0.8 | 96.9 | 13.4 | -1.5 | 35.8* | 20.6
O=C1COc2ccc(S(=O)(=O)N3CCCC3)cc2N1 | -2.1 | 0.7 | . | 1.1 | -1.2 | -1.8 | .
COc1ccc(-c2csc3ncnc(N4CCN(S(=O)(=O)c5cccc(Br)c5)CC4)c23)cc1 | -4.9 | -6.6 | 96.2 | 4.2 | -0.2 | 31.5* | 18.4
COc1ccc(Cl)cc1Nc1nc(-c2sc(NC(=O)C(C)(C)C)nc2C)cs1 | -0.3 | 0.3 | 95.8 | 34.2 | 0.3 | 38.8* | 10.0
CCCCCCN1CCN(C2CN(Cc3cn(Cc4cccc(C(F)(F)F)c4)nn3)S(=O)(=O)C2)CC1 (stereo not drawn) | -1.8 | . | . | -1.5 | 1.0 | -3.5 | .
CCOC(=O)[C@]12CCCCC/C=C\1N(Cc1ccc(OC)cc1)C(=O)[C@H]2CC(=O)N1CCC(c2ccccc2)CC1 | . | . | . | 5.6 | . | . | .

Bioassay records as filed in PubChem.
